This note sets out measurements from the supplement of paper PMC9262897, “Low-cost anti-mycobacterial drug discovery using engineered E. coli” (Nature Communications, 2022).

What all share (assay): growth (OD600 after 10 h); higher = more growth (less inhibition)
In assay [1] the test system is E. coli TESEC Alr+ wild-type control. The following applies: compound 0.1 mM; raw OD600 reference: median of DMSO wells 0.241, cell-free background 0.041. On the procedure: (§1)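 TESEC Mtb Alr E. coli, or the Alr+ wild-type control, in 384-well plates with Prestwick library compounds at 0.1 mM and 1% DMSO, across arabinose induction levels of 1E3 to 1E7 nM. Growth is read as OD600 after 10 h at 37 °C in triplicate biological replicates.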

In assay [2] the test system is E. coli TESEC Mtb Alr. The note with it: compound 0.1 mM. The procedure:
as §1

Assay [3] concerns E. coli TESEC Mtb Asd. The following applies: compound 0.1 mM. The procedure:
(§2)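 TESEC E. coli strains in which the native enzyme is deleted and replaced by arabinose-inducible Mtb Asd, DapB, CysH or TrpD, each grown in its selective medium. Strains were screened against the Prestwick library at 0.1 mM and 1% DMSO in 384-well format at low and high arabinose induction. Growth is read as OD600 after 10 h in triplicate.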

Assay [4] relates to E. coli TESEC Mtb DapB. The following applies: compound 0.1 mM. The procedure:
as §2

Assay [5] relates to E. coli TESEC Alr+ wild-type control. The following applies: compound 0.1 mM; raw OD600 reference: median of DMSO wells 0.49, cell-free background 0.052. The procedure:
(§3)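 TESEC Mtb Alr E. coli (ΔaraC ΔtolC ΔentC Δalr ΔdadX, arabinose-inducible Mtb Alr) or the Alr+ wild-type control strain, grown in defined M9-fructose medium without D-alanine in 96-well plates with Prestwick library compounds at 0.1 mM and 1% DMSO. Low Alr induction is 0.1 µM arabinose and high induction is 10 mM arabinose.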

For assay [6], the system named is E. coli TESEC Mtb Alr. The following applies: compound 0.1 mM. The procedure:
as §3
The source holds these as a separate data set.

Setting [7] is: arabinose 1000 nM, raw OD600 reference: median of DMSO wells 0.294, cell-free background 0.041.
[8] abbreviates: arabinose 10000 nM, raw OD600 reference: median of DMSO wells 0.264, cell-free background 0.041.
The mark [9] stands for this setting: arabinose 100000 nM, raw OD600 reference: median of DMSO wells 0.201, cell-free background 0.041.
The mark [10] stands for this setting: arabinose 1000000 nM, raw OD600 reference: median of DMSO wells 0.193, cell-free background 0.041.
Setting [11] is: arabinose 10000000 nM, raw OD600 reference: median of DMSO wells 0.146, cell-free background 0.041.
Setting [12] is: arabinose induction (level): High, raw OD600 reference: median of DMSO wells 0.331, cell-free background 0.041.
Setting [13] is: arabinose induction (level): Low, raw OD600 reference: median of DMSO wells 0.417, cell-free background 0.041.
Setting [14] is: arabinose induction (level): High, raw OD600 reference: median of DMSO wells […], cell-free background 0.041.
Where [15] appears, read: arabinose induction (level): Low, raw OD600 reference: median of DMSO wells 0.227, cell-free background 0.041.
[16] abbreviates: arabinose 100 nM, raw OD600 reference: median of DMSO wells 0.413, cell-free background 0.052.
[17] abbreviates: arabinose 10000000 nM, raw OD600 reference: median of DMSO wells […], cell-free background 0.052.

Where a name gives a salt, the structure may show the parent alone. ± gives the standard deviation of the averaged measurements.

Turning to `CC(=O)[C@@]12O[C@](C)(c3ccccc3)O[C@@H]1C[C@H]1[C@@H]3CCC4=CC(=O)CC[C@]4(C)[C@H]3CC[C@@]12C` [Algestone acetophenide], the growth in assay [1] was 0.232 ± 0.0045; in assay [2] (setting [7]), 0.323 ± 0.053; in assay [2] (setting [8]) it was 0.265 ± 0.029; in assay [2] (setting [9]), 0.173 ± 0.031; in assay [2] (setting [10]), 0.115 ± 0.0061; in assay [2] (setting [11]) it was 0.211 ± 0.0087. Moreover, the growth in assay [3] (setting [12]) amounted to 0.231 ± 0.0044; in assay [3] (setting [13]), 0.278 ± 0.038; in assay [4] (setting [14]), 0.15 ± 0.015; in assay [4] (setting [15]), 0.171 ± 0.0092; in assay [5], 0.381 ± 0.016; in assay [6] (setting [16]), 0.413 ± 0.011. Besides, the growth in assay [6] (setting [17]) came out at 0.117 ± 0.013.
For the molecule `O=C(O)CNC(=O)C(CS)Cc1ccccc1` (configuration not stated) [Thiorphan], the growth in assay [1] was found to be 0.26 ± 0.0069; in assay [2] (setting [7]), 0.305 ± 0.013; in assay [2] (setting [8]), 0.2568 ± 0.0017; in assay [2] (setting [9]) it was 0.252 ± 0.037; in assay [2] (setting [10]), 0.172 ± 0.003; in assay [2] (setting [11]) it was 0.167 ± 0.0089. The growth in assay [3] (setting [12]) stood at 0.3 ± 0.069; in assay [3] (setting [13]) it was 0.382 ± 0.034; in assay [4] (setting [14]) it was 0.202 ± 0.019; in assay [4] (setting [15]), 0.236 ± 0.019; in assay [5], 0.475 ± 0.036; in assay [6] (setting [16]) it was 0.409 ± 0.0074. Besides, the growth in assay [6] (setting [17]) came to 0.348 ± 0.021.
Turning to `CN(C)[C@@H]1C(=O)C(C(N)=O)=C(O)[C@@]2(O)C(=O)C3=C(O)c4c(O)ccc(Cl)c4[C@@H](O)[C@H]3C[C@@H]12` [Demeclocycline hydrochloride], the growth came out at 0.0424 ± 0.00081 in assay [1]; 0.0502 ± 0.0039 in assay [2] (setting [7]); 0.0459 ± 0.0013 in assay [2] (setting [8]); 0.0479 ± 0.0019 in assay [2] (setting [9]); 0.0435 ± 0.00079 in assay [2] (setting [10]); 0.0452 ± 0.0007 in assay [2] (setting [11]). Besides, the growth was 0.0573 ± 0.0014 in assay [3] (setting [12]); 0.0773 ± 0.029 in assay [3] (setting [13]); 0.0577 ± 0.0035 in assay [4] (setting [14]); 0.0559 ± 0.002 in assay [4] (setting [15]); 0.05087 ± 0.00038 in assay [5]; 0.0561 ± 0.0037 in assay [6] (setting [16]). The growth in assay [6] (setting [17]) was found to be 0.05407 ± 0.00042.
Consider `CNC1(C)C2CCC(C2)C1(C)C` (configuration not stated) [Mecamylamine hydrochloride], for which the growth in assay [1] is 0.242 ± 0.006; in assay [2] (setting [7]), 0.307 ± 0.0084; in assay [2] (setting [8]) it was 0.293 ± 0.0071; in assay [2] (setting [9]) it was 0.214 ± 0.034; in assay [2] (setting [10]) it was 0.185 ± 0.016; in assay [2] (setting [11]), 0.156 ± 0.0054. In addition, the growth in assay [3] (setting [12]) is 0.266 ± 0.078; in assay [3] (setting [13]), 0.304 ± 0.093; in assay [4] (setting [14]) it was 0.187 ± 0.018; in assay [4] (setting [15]), 0.238 ± 0.012; in assay [5] it was 0.462 ± 0.03; in assay [6] (setting [16]), 0.433 ± 0.0029. In assay [6] (setting [17]), this molecule had a growth of 0.312 ± 0.02.
